Source: PubChem (The Scripps Research Institute Molecular Screening Center)
TEAD-YAP inh – TEAD-YAP interaction inhibition. HEK-TIYL cells, TEAD-Gal4/YAP UAS-luciferase luminescence. inhibition, % at 9.12 µM. AID 1259422. actives 1.4% (n = 640,000); in the data active = inhibition above about 32%;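 also: 0% = median of test compound wells and 100% = reference inhibitor wells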
MITF inh – human MITF inhibition, primary screen. AID 1259374. actives 0.91% (n = 650,000). inhibition, % at 2.6 µM. O75030. AlphaScreen MITF homodimerization, bead proximity signal; in the data active = inhibition above about 50%;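 also: 0% = vehicle wells with protein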
FBW7 act – human FBW7 E3 ligase activation, primary screen | AlphaScreen FBW7–phospho-cyclin E peptide binding, activator screen | normalized activity (activation), % at 26.1 µM | actives 0.13% (n = 650,000) | AID 1259310; in the data active = normalized activity above about 1.9%;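 also: purified mutant Fbw7 with reduced substrate affinity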
GPR151 activ – human GPR151 activation; Q8TDV0; PathHunter beta-arrestin GPR151 cells, luminescence; activation, % at 11.2 µM; AID 1508602; actives 1% (n = 650,000); in the data active = activation above about 4.9%;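 also: 0% = median of compound wells and 100% = cells with positive control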
Target sequence (Q8TDV0 whole entry, looked up): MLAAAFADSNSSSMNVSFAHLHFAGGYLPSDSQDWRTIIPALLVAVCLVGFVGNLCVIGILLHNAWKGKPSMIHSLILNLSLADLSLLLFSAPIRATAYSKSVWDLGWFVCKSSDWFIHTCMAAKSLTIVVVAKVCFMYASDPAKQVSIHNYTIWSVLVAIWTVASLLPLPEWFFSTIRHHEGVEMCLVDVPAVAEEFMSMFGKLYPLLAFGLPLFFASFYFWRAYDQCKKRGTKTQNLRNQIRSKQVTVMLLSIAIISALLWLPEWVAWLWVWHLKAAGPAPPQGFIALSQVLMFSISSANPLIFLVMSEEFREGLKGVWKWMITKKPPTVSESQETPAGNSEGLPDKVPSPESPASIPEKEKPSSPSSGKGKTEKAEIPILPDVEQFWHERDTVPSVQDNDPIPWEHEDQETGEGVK
Starred values were filed as active, the others as inactive; ! = repeats disagree. Rows were chosen to be rich in hits. Some 3.5% of all compounds tested hit in one or more screens of this group.

SMILES	TEAD-YAP inh	MITF inh	FBW7 act	GPR151 activ
CCC(=O)C(C#N)c1nnc(-c2ccccc2)s1 (configuration not stated)	37.3*	-0.5	0.5	-3.4
CCOC(=O)C1=C(CSc2nc3c(cc2C#N)CCCCC3)OC(N)=C(C#N)C1c1ccc(SC)cc1 (configuration not stated)	1.9	2.5	0.0	-0.4
CNc1c2ccccc2nc2ccccc12	70.9*	-13.7	0.1	-0.4
Cc1ccc(C(=O)Nc2nc3ccccc3n2C)cc1	41.2*	15.9	-0.5	-2.6
Cc1cnc(Nc2cccnc2)nc1NCc1ccccc1	32.7*	3.1	0.2	3.7
Clc1cccc(Nc2nc3nonc3nc2N2CCOCC2)c1	56.8*	3.1	0.1	1.4
COCCNC(=S)N/N=C/c1ccc(O)c(O)c1O	5.2	107.4*	-1.2	0.2
O=C(/C=C\c1ccccc1)NCCCS(=O)(=O)N1CCN(c2ncccn2)CC1	3.1	-1.4	0.0	0.1
Cc1nn(-c2ccccc2)c(Cl)c1C(=O)NCc1cccnc1	-1.7	3.9	0.0	0.2
Cc1[nH]n(-c2ccccc2)c(=O)c1C=Nc1cccc2ncccc12	-4.6	-4.5	-0.5	0.3
CCC1=Nc2cc(C(=O)NCCOC)ccc2Sc2ccccc21	57.4*	5.2	0.0	1.7
c1cnc(Nc2nccc(Nc3ccc(N4CCOCC4)cc3)n2)cn1	-3.9	3.0	0.0	1.4
Cc1ccc(CNC(=O)C(=O)NCCCO)cc1	-4.1	-4.2	0.1	1.1
O=C(CCCCCCC(=O)NCc1cccnc1)NCc1cccnc1	2.4	7.2	-0.1	1.9
Cc1cc(C(=O)CSc2nc3ccccc3[nH]2)c(C)n1CC1CCCO1 (configuration not stated)	40.2*	9.9	0.0	-0.1
CCOC(=O)C1=C(C)N=c2s/c(=C\c3ccc(I)cc3)c(=O)n2C1c1ccc2c(c1)OCO2 (configuration not stated)	4.9	0.4	0.3	0.1
NC(=O)c1ccccc1Nc1ccnc(Nc2ccc(N3CCOCC3)cc2F)c1	38.4*	-6.5	-0.3	-0.2
O=C(CN1CCC(O)(c2cccnc2)CC1)Nc1cccc(O)c1	-4.5	-5.7	0.1	-2.0
Cc1nc(C#N)c(N/N=C/c2ccc(N(C)C)cc2)o1	32.9*	2.7	-0.2	-2.1
CCCCCn1c(SCC(=O)N(C)Cc2ccccc2)nc2cc(C(=O)N3CCC(C(N)=O)CC3)ccc2c1=O	1.0	-7.3	0.1	-0.5
COC(=O)C1CC(=O)N(Cc2ccc3ccccc3c2)C12CCN(Cc1cnn(C)c1)CC2 (configuration not stated)	1.7	-6.1	0.0	0.1
O=C(c1cc2n(n1)C(C(F)(F)F)CC(c1ccc(Cl)c(Cl)c1)N2)N1CCN(c2ccccc2)CC1 (configuration not stated)	-6.2	0.1	0.0	1.2
CN1CCN(CC(=O)Nc2ccc(C(=O)N3CCCC3)cc2)CC1	5.3	34.0	0.7	-0.6
Cn1nc(CC(=O)Nc2c(F)cccc2F)c2ccccc2c1=O	41.1*	13.0	-0.1	0.2
COc1ccc(-c2nc(Nc3ccc(NC(C)=O)cc3)c3ncn(-c4ccsc4)c3n2)cc1	43.2*	6.7	0.2	0.1
SMILES	TEAD-YAP inh	MITF inh	FBW7 act	GPR151 activ
O=C(O)C1CS/C(=C\c2ccc(-n3ccnc3)cc2)N1 (configuration not stated)	2.4	-15.1	-0.1	2.9
COc1cc(S(=O)(=O)NCc2ccccn2)ccc1Cl	36.8*	2.4	0.4	2.3
COc1ccccc1C1C2CN(Cc3ccccc3)CC=C2C(C#N)=C(N)C1(C#N)C#N (configuration not stated)	7.2	3.8	1.9*	0.4
CCOC(=O)c1cc2cccc(NS(=O)(=O)c3ccc(OC)cc3)c2[nH]1	52.3*	-4.0	-0.1	0.0
Cc1ccc(NC(=O)C(=O)NCCOc2ccccc2)c(C)c1	-3.4	7.0	0.3	-0.6
COc1ccc2c(=O)c(-c3ccc(O)cc3)coc2c1	80.8*	-7.4	-0.1	-2.0
CCCCOc1c(Br)cc(C2NC(=O)NC(C)=C2C(=O)OC)cc1OC (configuration not stated)	35.0*	9.3	0.2	1.4
N#C/C(=C\c1ccc(O)cc1O)c1nc2ccccc2[nH]1	-33.4	-3.9	0.0	-4.9
O=S(=O)(c1ccc(Br)cc1)N1CCN(Cc2ccc(F)cc2)CC1	8.4	5.5	0.6	-1.7
Cc1[nH]n(-c2ccccc2)c(=O)c1C(=O)c1cccc(F)c1	46.0*	-9.1	-0.5	0.2
COc1ccc(NC(c2cccnc2)c2ccc3cccnc3c2O)cc1 (configuration not stated)	0.6	58.9*	-2.0	-0.2
COc1ccc(-c2nc(Nc3ccc(Oc4ccccc4)cc3)nc(OC)n2)cc1	2.6	15.7	0.1	2.3
CN(C)/C=C/C=C1\CCC/C(=C\N(C)C)C1=O	-14.3	52.5*	-1.2	0.5
O=C(CCC1CCCC1)Nc1ccc([N+](=O)[O-])cc1	-23.1	-10.0	0.0	-0.9
Cc1ccc(NC(=O)N2CCC(NC(=O)OC(C)(C)C)CC2)cc1	-0.7	-0.1	-0.1	0.0
COCc1c(C(=O)N/N=C/c2cccc(OC)c2O)nnn1-c1nonc1N	73.0*	61.0*	-0.2	0.0
Fc1ccc(-c2cn3cc(Cl)ccc3n2)cc1	36.5*	13.7	0.1	-8.2
Cc1oc(-c2ccc(Cl)cc2)nc1CSCC(=O)N1CCC2(CC1)OCCO2	38.4*	-8.6	0.1	0.1
O=C(Nc1cccc(C(F)(F)F)c1)N(CC1CC1)C1CCN(CCc2ccccn2)CC1	-6.9	1.4	0.0	1.4
COc1ccccc1NC(=O)NC1(C(=O)N2CCN3CCCC3C2)CCCCC1 (configuration not stated)	-6.9	-13.1	0.2	0.1
Nc1ccccc1Sc1ncnc2sc3c(c12)CCCC3	5.6	1.6	0.0	0.1
Cc1cc(CNC(=O)CC2C(=O)NCCN2CC(c2ccccc2)c2ccccc2)nn1C (configuration not stated)	-8.5	-2.5	0.1	1.2
O=C1c2ccccc2C(=O)N1CNc1ccc(F)c(Cl)c1	-6.4	-7.0	0.8	-1.3
CCNC(=O)N1CCCC(c2nnc(-c3ccccc3F)s2)C1 (configuration not stated)	38.2*	-5.4	-0.2	-4.6
CCN(CC)CCn1c(-c2ccc(Cl)cc2)cn2c3ccccc3nc12	9.7	3.0	0.3	-1.0
SMILES	TEAD-YAP inh	MITF inh	FBW7 act	GPR151 activ
Fc1ccc2nc(Nc3nc(-c4ccncc4)cs3)sc2c1	-8.3	-1.3	-0.2	-0.2
COc1ccc(Br)cc1C1C=C(c2cccs2)Nc2nnnn21 (configuration not stated)	41.8*	17.1	0.1	-0.3
Cc1ccc(/C=C/C(=O)Nc2nccs2)cc1	69.2*	18.4	-0.1	-7.3
CCN(CC)S(=O)(=O)c1cccc(C(=O)N/N=C/c2cccc(O)c2O)c1	5.1	70.7*	-1.2	0.7
COC(=O)c1cc(Nc2cc(OC)cc(OC)c2)c2cc(C)ccc2n1	41.2*	0.7	-0.2	1.5
CC(=O)C1=C(c2ccc3c(c2)CCCC3)N(C(C)=O)n2cnnc2S1	37.9*	8.6	0.0	1.6
Cc1ccccc1NC(=O)C(=O)N/N=C/c1ccccc1O	2.0	52.2*	-0.3	0.7
